BRCA1 expr up – qHTS Assay to Identify Small Molecule Activators of BRCA1 Expression | Potency, µM (highest dose often 46.1 µM), without a hit: at the highest dose activation, actives largely listed as activators | 380,000 compounds, 1.1% hits | MCF7-BRCA1-FFLuc reporter, luminescence, 48 h; response scale: scaled: vehicle 0%, 10 µM genistein 100%; further: nearly all actives have a fitted effect of over 80% in size
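Cells: MCF7-BRCA1-FFLuc, 2000/well. Exposure: 48 h, 37 °C, 5% CO2. Read: luminescence, 15 min post-substrate. Controls: genistein 10 microM (maximal activation), DMSO (neutral).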
GLP-1R agonist – qHTS of GLP-1 Receptor Agonists; HEK293 GLP-1R CRE-luciferase, luminescence, 4-6 h; cells express a hypersensitive GLP-1R form; Potency, µM (top dose mostly 45.6 µM), for inactives: at the top dose activation, hits mostly activators; AID 624172, 2012; Glucagon-like peptide 1 receptor (Homo sapiens), P43220; 380,000 compounds, 0.007% hits; further: % of control where 0% means no effect
Target sequence (P43220 whole entry, looked up): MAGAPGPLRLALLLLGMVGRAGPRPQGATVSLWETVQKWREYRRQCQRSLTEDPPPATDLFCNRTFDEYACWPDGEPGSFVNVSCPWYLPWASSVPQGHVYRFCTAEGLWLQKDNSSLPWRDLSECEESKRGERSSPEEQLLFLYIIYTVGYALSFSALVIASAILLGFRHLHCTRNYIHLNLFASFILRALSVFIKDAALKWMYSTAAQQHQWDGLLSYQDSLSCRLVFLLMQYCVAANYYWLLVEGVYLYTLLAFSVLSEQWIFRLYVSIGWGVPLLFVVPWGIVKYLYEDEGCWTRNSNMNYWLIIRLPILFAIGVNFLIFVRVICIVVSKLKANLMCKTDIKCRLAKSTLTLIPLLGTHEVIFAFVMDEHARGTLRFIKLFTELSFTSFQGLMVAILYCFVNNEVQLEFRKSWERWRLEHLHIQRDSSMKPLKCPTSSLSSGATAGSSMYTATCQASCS
GLP1R inv ag – qHTS of GLP-1 Receptor Inverse Agonists (Inhibition Mode) | AID 624417, 2012 | 410,000 compounds, 1.6% hits | Potency, µM (series often up to 38.3 µM), for inactives: at the highest dose activity change, negative = inhibition, usual class: inhibitors | Glucagon-like peptide 1 receptor (Homo sapiens), P43220 | HEK293 GLP-1R CRE-luciferase, luminescence, 24 h; GLP-1R form is constitutively active; further: on the % scale 0 is the no-effect control and ±100 the full control effect; nearly all actives have a fitted effect of over 55% in size
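Readout was luciferase luminescence, measured 12 min after detection reagent at room temperature. Beforehand, GLP-1R reporter HEK293 cells had sat 12 h, then received compounds for 24 hr at 37 deg C.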
GLP1R cytotox – qHTS of GLP-1 Receptor Inverse Agonists: Cytotox Screen; Potency, µM (titrated, usually from 38.3 µM), for the others: at the top dose activity change, negative = inhibition, most hits filed as inhibitors; HEK293 cAMP-luciferase reporter cells, luminescence, 24 h; AID 624418, 2012; 410,000 compounds, 0.13% hits;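 further: loss of luciferase light is scored as toxicity; on the % scale 0 is the no-effect control and ±100 the full control effect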
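MLSMR compounds, 24 hr on cells at 37 deg C/5% CO2; luminescence after luciferase reagent (12 min RT). Inhibition counted as the undesired cytotoxic outcome.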
An asterisk follows results filed as active; ? = inconclusive; nt = no result shown. Rows were chosen to be rich in hits. Some 2.6% of all compounds tested hit in one or more screens of this group. The call rests on the fitted dose curve; in most records, active means well fitted curve in the direction sought with a large enough effect; inconclusive means small, poorly fitted or top-dose-only effect, or another doubt; inactive means no such curve, though single readings can be large; an effect the other way counts as inactive or inconclusive. Potency means the concentration at half of the fitted maximal effect.

SMILES	BRCA1 expr up	GLP-1R agonist	GLP1R inv ag	GLP1R cytotox
Cc1c(Cl)ccc2c(C(=O)NCCN3CCCCC3)cc(-c3ccccn3)nc12	-41%	5%	3.5µM*	?
CCOC(=O)c1c(NC(=O)C(C)NCc2ccco2)sc2c1CCC(C)C2 (stereo not drawn)	-40%	14%	4µM*	?
COc1ccc(C)cc1NC(c1nnc(-c2ccccc2)o1)c1ccc(F)cc1Cl (stereo not drawn)	nt	nt	?	1%
CC1CCc2c(sc(NC(=S)NC(=O)c3ccccc3)c2C#N)C1 (stereo not drawn)	11µM*	1%	48%	2%
Oc1c(Br)cc(Br)cc1C=NCc1ccccc1	-34%	7%	?	41%
O=C(Nc1ccn(Cc2ccccc2F)n1)c1ccc(COc2cccc(Br)c2)cc1	-70%	-11%	3.2µM*	-2%
Cn1cc([N+](=O)[O-])c(C(=O)Nc2ccc3nc(-c4ccccc4)[nH]c3c2)n1	4µM*	9%	73%	?
CCCC(=O)NC(c1ccccc1Cl)c1c(O)ccc2ccccc12 (stereo not drawn)	-44%	-15%	7.1µM*	?
Cc1cc(NC(=O)c2cccc(Br)c2)n[nH]1	11µM*	2%	20%	-9%
CCOc1ccccc1C(=O)Nc1cccc2ccc(C)nc12	nt	nt	?	-3%
CCc1ccc(-c2cc(C)no2)cc1S(=O)(=O)N1CCN(c2ccccc2F)CC1	0%	0%	4%	4%
O=C(CN1C(=O)c2cccc3cccc(c23)C1=O)N1CCCCCC1	-3%	-2%	7.9µM*	-12%
CN(c1ccccc1)c1nc(N)c([N+](=O)[O-])c(N2CCCC2)n1	11µM*	18%	?	-20%
COc1ccc(CCNC(=O)c2cccc(Nc3nc4ccccc4nc3-n3nc(C)cc3C)c2)cc1OC	nt	nt	7%	0%
O=S(=O)(NCC(c1ccco1)N1CCCCC1)c1cccc(C(F)(F)F)c1 (stereo not drawn)	-24%	3%	11µM*	-1%
CC(C)(c1ccccc1)c1ccc(OCCCN2CCNCC2)cc1	-71%	12%	1.1µM*	?
Cc1[nH]c2ccccc2c1SCCNC(=O)c1ccc(Br)o1	-50%	3%	11µM*	-21%
CCCn1nc(NC(=O)c2ccccn2)c2cc3cc(C)ccc3nc21	11µM*	-6%	57%	11%
CC(=O)c1cnn(-c2ccc(Cl)cc2)c1C	0%	6%	1%	5%
COC(=O)c1c(C)[nH]c(C(=O)COC(=O)CCc2ccc(OC)c(OC)c2)c1C	1%	-8%	3%	-5%
CN(C(=O)CSc1ccc2c(c1)OCCO2)c1ccccc1	10µM*	7%	-8%	7%
CC1CCCN(c2nc3ccsc3c(=O)s2)C1 (stereo not drawn)	13µM*	27%	9%	6%
C=Cc1ccc(Cn2c(=O)n(-c3cccc(Cl)c3)c(=O)c3c4c(sc32)CN(C(C)=O)CC4)cc1	-38%	nt	-21%	4%
CC[C@@H]([C@H](C)O)n1ncn(-c2ccc(N3CCN(c4ccc(OCC5CO[C@@](Cn6cncn6)(c6ccc(F)cc6F)C5)cc4)CC3)cc2)c1=O (stereo partly drawn)	nt	-5%	nt	nt
CCc1nc(SC)ncc1C(=O)NCc1cccc(Br)c1	nt	nt	5%	5%
SMILES	BRCA1 expr up	GLP-1R agonist	GLP1R inv ag	GLP1R cytotox
O=S(=O)(c1cccs1)N1CN(Cc2ccccc2)c2nc3ccccc3nc21	-30%	0%	?	-1%
Cc1ccc2nc(-c3ccc(NC(=O)C4CCCO4)cc3)[nH]c2c1 (stereo not drawn)	?	-19%	7.9µM*	4%
Cc1[nH]c2ccccc2c1N=Nc1cccc(C(=O)O)c1	3.2µM*	1%	0%	?
O=C(NCCCc1ccccc1)c1ccc(F)cc1	7.1µM*	26%	?	-3%
O=C(CCc1nnc(CCCc2ccccc2)o1)NCCc1ccccc1	4%	-1%	-19%	-1%
O=C(NC1CCCCC1)C1COc2ccccc2O1 (stereo not drawn)	15%	8%	-9%	11%
S=c1[nH]nc(SCc2ccccc2)c2[nH]cnc12	3.5µM*	15%	17%	?
CC(C)Sc1ncnc2c1oc1ccccc12	-13%	11%	6%	3%
O=C(NC1=NCCS1)c1ccc(-c2ccc(Cl)cc2)o1	2.8µM*	0%	?	3%
CCC1CN(C(=O)N2CCC(C(=O)NCc3ccc(OC)cc3OC)CC2)c2cc(C)ccc2O1 (stereo not drawn)	nt	nt	-20%	-18%
Nc1cccc(/C=C2\C=Cc3ccccc32)c1	-35%	nt	nt	nt
COC(=O)c1nc2n(n1)C(c1cccc(Cl)c1)C(C(=O)Nc1ccccc1OC)=C(C)N2 (stereo not drawn)	-23%	1%	4%	3%
COc1cccc(C(O)c2nc(-c3cccc(F)c3)cs2)c1 (stereo not drawn)	-9%	9%	?	-5%
O=S1(=O)CCN(C2CC2)CC1	3%	-2%	-8%	3%
COc1ccc(CN2CCN(Cc3ccc(C)cc3)CC2)c(OC)c1	-29%	1%	?	10%
COc1ccc(NC(=O)c2oc3ccccc3c2NC(=O)C23CC4CC(CC(C4)C2)C3)cc1	-4%	1%	-6%	10%
COc1ccccc1CN(Cc1nc2ccccc2c(=O)[nH]1)C(=O)Nc1ccc(C)cc1	5%	6%	10µM*	?
Cc1ccc(CC(=O)Nc2cccc(C)n2)cc1	10µM*	10%	-1%	10%
O=C(Cc1cccc2ccccc12)NCC(=O)N1CCN(Cc2cccc(C(F)(F)F)c2)CC1	-39%	2%	10µM*	-3%
O=C1c2ccccc2C(=O)N1c1nc(-c2ccc(F)cc2)cs1	17%	nt	nt	nt
CCc1cccc(NC(c2nnc(-c3ccccc3)o2)c2ccc(F)cc2Cl)c1 (stereo not drawn)	nt	nt	6.3µM*	2%
CCOc1cccc(CC(=O)N2CCc3c([nH]c4ccc(OC)cc34)C2c2ccc(F)cc2)c1OCC (stereo not drawn)	8%	0%	-5%	-4%
Cc1ccccc1Cc1c(C)nc2nc(SCC(=O)N(C)c3ccccc3)nn2c1C	nt	nt	-12%	0%
Cc1cccnc1NC(=S)NC(=O)c1cccs1	59%	-20%	?	?
Cc1ccc(C)c(CSc2nnc(-c3cccnc3)n2N)c1	-1%	0%	-1%	1%
SMILES	BRCA1 expr up	GLP-1R agonist	GLP1R inv ag	GLP1R cytotox
O=S(=O)(c1ccccc1)N1CCN(c2nc3ccccc3s2)CC1	44%	1%	35%	-4%
COc1cccc(NC(=O)C(c2ccccc2)N2CCCCC2)c1 (stereo not drawn)	-27%	6%	?	-2%
Cc1cc(NC(=O)NC(=O)c2ccccc2)no1	5µM*	5%	18%	-10%
Cc1cccc(C(=O)Oc2ccc(/C=N/NC(=O)c3cc(O)cc(O)c3)cc2)c1	4%	-34%	10µM*	-12%
COc1cc2c(=O)n(Cc3ccccc3Cl)c(=O)n(CC(=O)Nc3ccc(C)c(C)c3)c2cc1OC	3%	0%	1%	0%
CCCOc1ccccc1NC(=O)c1c(-c2ccccc2)noc1C	-38%	14%	11µM*	-1%
